# In article PMC7819943, “Rice protein-binding microarrays: a tool to detect cis-acting elements near promoter regions in rice”:
# Over roughly 68,000 sequences, “fluorescence intensity (a.u.)” has its median near 9,100; the highest 2% begin near 16,000. Only a selection was taken, and the highest values are over-represented in it overall.
# Target: OsWRKY34 (Oryza sativa, UniProt Q0JBA9 1-250)
# Assay: protein-binding microarray (RPBM); PBS, 2% BSA, 51.3 ng/ul salmon testes DNA, 50 uM zinc acetate, 200 nM TF, 25 C, 1 h; high values mean tight binding
# Settings: protein: recombinant; tags: N-terminal polyhistidine and DsRed monomer fusion (pET32a); label: CyDye5-dUTP incorporated in the synthesized complementary strand; 3' TTTTT single-stranded linker to array surface; dsDNA, one strand shown
# How it was run: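 An Axon 4000B scanner gave the binding signal as per-feature fluorescence intensity in arbitrary units. This followed washing of a custom Agilent array that had been incubated for 1 h at 25 °C with 200 nM protein in PBS, 2% BSA, salmon testes DNA and 50 µM zinc acetate. The proteins were transcription factors fused at the N-terminus to polyhistidine and DsRed, expressed in E. coli BL21-CodonPlus and purified on Ni–NTA.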
# Chain of OsWRKY34 (Q0JBA9 entry or part of it): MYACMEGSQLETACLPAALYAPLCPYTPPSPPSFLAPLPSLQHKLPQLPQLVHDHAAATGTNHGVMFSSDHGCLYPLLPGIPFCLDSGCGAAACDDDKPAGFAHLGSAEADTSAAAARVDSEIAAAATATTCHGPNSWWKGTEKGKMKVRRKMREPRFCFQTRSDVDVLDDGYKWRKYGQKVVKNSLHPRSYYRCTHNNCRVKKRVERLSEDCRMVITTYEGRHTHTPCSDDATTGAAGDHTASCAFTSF
row,Sequence,binding signal
1,ATCCTCACGTAATATACACCTTCGTACCATAATATAATAACGGAGTCACCTAGTGCAG,8250 fluorescence intensity (a.u.)
2,GCTTCGGCCCAACAACATTCCACTCGGCCCAACAACCACCCGGAGTCACCTAGTGCAG,9750 fluorescence intensity (a.u.)
3,ATCACCTTCACGTTCCGAGATGTGGCACGAATCCCGAGGACGGAGTCACCTAGTGCAG,8070 fluorescence intensity (a.u.)
4,ACCTAATATTTCCCGTGTTCTCTTCTACGAAAACGTATTTCGGAGTCACCTAGTGCAG,10500 fluorescence intensity (a.u.)
5,CCCCACATTTTCTTTCACCTTCTCTTCCATTCCACCTCTCCGGAGTCACCTAGTGCAG,10100 fluorescence intensity (a.u.)
6,TTGCATTTGAAGACATGTAGTGTGTAGGGTGGGTTCTATTCGGAGTCACCTAGTGCAG,13500 fluorescence intensity (a.u.)
7,ATATTCCCTCCGTTTTGAAATGTTTGACGCCGTTGACTTTCGGAGTCACCTAGTGCAG,17000 fluorescence intensity (a.u.)
8,AGACCAAGCCATATCACCTTATGTAATTTCTTTATGTGCTCGGAGTCACCTAGTGCAG,9010 fluorescence intensity (a.u.)
9,CCGTTACATGACGTGGGCCCCACCCAGCCGCGCCAGCCCACGGAGTCACCTAGTGCAG,8450 fluorescence intensity (a.u.)
10,GTCCCATCGTCTCTATTCGGGTCACCTTTGCACAACATGACGGAGTCACCTAGTGCAG,10500 fluorescence intensity (a.u.)
11,AGTTAGTCAAGCGTATCCTATTTTACGTGCCCGCGCGAATCGGAGTCACCTAGTGCAG,9610 fluorescence intensity (a.u.)
12,ACCTTTCTCACTACACGCCATTCCGCTCGCGTCCAATTGTCGGAGTCACCTAGTGCAG,10100 fluorescence intensity (a.u.)
13,TACACTAACCCTACCATCCCGTACACCACCGAAACCCTAACGGAGTCACCTAGTGCAG,8330 fluorescence intensity (a.u.)
14,ACATACACTACACACCCTGTTCTTGCAGTACGCCAATTAACGGAGTCACCTAGTGCAG,9780 fluorescence intensity (a.u.)
15,GTTCATATAGTACGTACTTTTATTCGTTAGTATATATGACCGGAGTCACCTAGTGCAG,9410 fluorescence intensity (a.u.)
16,TTTCAGGTTTTGCATTTCACACCTCTGTCGTCATACTTGACGGAGTCACCTAGTGCAG,17800 fluorescence intensity (a.u.)
17,TGCCGTTGATTTTTTTTTAAACATGTTTGACCGTTCGTCTCGGAGTCACCTAGTGCAG,14900 fluorescence intensity (a.u.)
18,ATAAGACGAACGGTTAAAAATGTGCCAAAAAGTCAACGGCCGGAGTCACCTAGTGCAG,9640 fluorescence intensity (a.u.)
19,CTAACACATTCATCACATGATTAAAATTTTATTATTTATACGGAGTCACCTAGTGCAG,8510 fluorescence intensity (a.u.)
20,ATGTAGGGGTTCCTGCTGCTGCTGTTCTGCCCATTCAACACGGAGTCACCTAGTGCAG,8880 fluorescence intensity (a.u.)
21,CCCTCCCGTCAGTTGACCGTTAGTTGACCGTGTATTTTCTCGGAGTCACCTAGTGCAG,12200 fluorescence intensity (a.u.)
22,ATCCATCTTCTTCTTCTTTCTTTCTTTTCTTCCTCTTCTTCGGAGTCACCTAGTGCAG,10400 fluorescence intensity (a.u.)
23,GTTTGTCAAAAAGTCAACGGCGTCATATATTATACGGAGGCGGAGTCACCTAGTGCAG,18800 fluorescence intensity (a.u.)

row,Sequence,binding signal
1,AGGTGGAGGCGCCGGTGTGGGTGGTGGAGCGGGAGGAGGTCGGAGTCACCTAGTGCAG,8610 fluorescence intensity (a.u.)
2,ATCCAACCCAACTCCCGTTGCTTTTTGTTGGACCCACTTGCGGAGTCACCTAGTGCAG,8110 fluorescence intensity (a.u.)
3,GTGGGGTTGGAGGAGGGAGGGAGCTAGCTATAGTTGCTAGCGGAGTCACCTAGTGCAG,9980 fluorescence intensity (a.u.)
4,TGGTTCTTTGATCTTTTAATTTTGTTTGTTTGTTTGTTTTCGGAGTCACCTAGTGCAG,12800 fluorescence intensity (a.u.)
5,AGTGTTGACCAGCTTTGACCACCTTACCCAACTCCTTGTGCGGAGTCACCTAGTGCAG,17200 fluorescence intensity (a.u.)
6,TATGGACTGTTTTGTTTTGTTCCCCTAGCTAGAATTATTCCGGAGTCACCTAGTGCAG,9880 fluorescence intensity (a.u.)
7,GTAATTAACCAGAATTCAGGTTTTGTCAGTGCCACCATCACGGAGTCACCTAGTGCAG,9850 fluorescence intensity (a.u.)
8,CGGGGTTCTTGTGTTTATTGTTAAGATCCGGTTTGCTGAACGGAGTCACCTAGTGCAG,21900 fluorescence intensity (a.u.)
9,CCTGTAATACTCTCTCCGTCTATAAATATTTGACGCCGTTCGGAGTCACCTAGTGCAG,8560 fluorescence intensity (a.u.)
10,GAGGTTGTTTTGTCGTCTAGCAAGTGTGTGTCGGGTGGCGCGGAGTCACCTAGTGCAG,9220 fluorescence intensity (a.u.)
11,GTGTTTTGCAAGGTTGTTTCTTTACCTTATCTATATACATCGGAGTCACCTAGTGCAG,9790 fluorescence intensity (a.u.)
12,CCGCTCGTCTTCCACTGCAGCCCAGCTCCCGTTCTTTCAACGGAGTCACCTAGTGCAG,16500 fluorescence intensity (a.u.)
13,TTGTTCTTGCTGCATTTCTTCTTCTCGTTTTTTTTTCTTTCGGAGTCACCTAGTGCAG,16900 fluorescence intensity (a.u.)
14,CTTATCCACCATCAATGTTCCTGACTTCAATTTTTCGTTGCGGAGTCACCTAGTGCAG,10500 fluorescence intensity (a.u.)
15,TGTTTTTTTTCTTTCCGTATCTTTTTCTTTTTTTGGTTTTCGGAGTCACCTAGTGCAG,19700 fluorescence intensity (a.u.)
16,TTTTGGATTTTGTTTCATTTTTTTTACATGCATTGGATTACGGAGTCACCTAGTGCAG,8120 fluorescence intensity (a.u.)
17,CGGCTTCTCGCTTTCTTGTTTCTCGTGGAGTTGCTTTTTTCGGAGTCACCTAGTGCAG,17500 fluorescence intensity (a.u.)
18,CAATCCATCAAACATGCAGTCAAGGTGTATTATTCAGTATCGGAGTCACCTAGTGCAG,9880 fluorescence intensity (a.u.)
19,CACGCTGCACTGCACCGCTTTACGCCATCTCGCCAATTTTCGGAGTCACCTAGTGCAG,10300 fluorescence intensity (a.u.)
20,TTTTAATCTCATTTTTTTTAACGGTTTTGCTATAATTTTTCGGAGTCACCTAGTGCAG,8850 fluorescence intensity (a.u.)
21,CACCCTCTCCCGTGTTCCACCCCGCCCGCGAATCATATCCCGGAGTCACCTAGTGCAG,9340 fluorescence intensity (a.u.)
22,GTCCTTAACGACGTCGTTGACTTTTCACATAACATTATACCGGAGTCACCTAGTGCAG,17300 fluorescence intensity (a.u.)
